The record followed here is the supplement of paper PMC10941209.

Structures are written as SMILES.

The assay concerns HFF. The experiment in a line: cell viability relative to DMSO control; higher = less cytotoxic. Particulars: 1 µM; 72 h. On the procedure: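 Single-dose cytotoxicity screen of the MMV Pandemic Response Box at 1 uM on human foreskin fibroblasts (HFF), 72 h at 37 C. Viability measured by MTT (OD 550 nm) and normalised to the DMSO control (% survival).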
In the case of `CCc1cc(CCC(=O)Nc2ccccc2O)c(O)nc1C`, the cell viability (commonly the share of living cells, or the viability signal relative to a control) was determined as 71.2%.
Regarding `COc1ccc(NC(=O)CC2Sc3ncnn3C2=O)cc1` (stereo not drawn), the cell viability was 73.4%.
As for `NC(=O)c1ccccc1NC(=O)c1ccc(C(=O)Nc2ccccc2C(N)=O)cc1`, the cell viability is 63.5%.
`Cc1ccc(N2CCC(CCOc3ccc(S(C)(=O)=O)cc3)CC2)nn1` had a cell viability of 68.1%.
Under `Nc1nc(-c2ccccc2)nc2[nH]nc(Nc3ccc(C(F)(F)F)cc3)c12` stands 64.3%; under `COC(=O)Nc1nc2c(C)cccc2[nH]1`, 69.3%.
As for `Cc1cc(CCCOc2c(C)cc(-c3noc(C(F)(F)F)n3)cc2C)on1`, the cell viability stood at 65.5%.
Compound `N#Cc1c(F)c(Cl)c(NCc2ccccc2)c(C#N)c1F` displayed a cell viability of 66.6%.
`CC(=O)N1CCN(c2ccc(OCC3COC(Cn4ccnc4)(c4ccc(Cl)cc4Cl)O3)cc2)CC1` (stereo not drawn) showed a cell viability of 62.9%.
`Nc1nc(C(F)(F)F)cc2c1[nH]c(=O)n2Cc1ccccc1` yielded a cell viability of 65%.
The compound `CCCCC(CC)CNC(=N)NC(=N)NCCCCCCNC(=N)NC(=N)NCC(CC)CCCC` (stereo not drawn) registered a cell viability of 63.4%.
`O=C(Nc1nnc(-c2ccc(Cl)cc2)o1)c1nc2ccccc2s1`: the cell viability was determined as 65.8%.
`CCc1nc(N)nc(N)c1C#CCc1ccccc1` registered a cell viability of 69.3%.
In the case of `Nc1nnnn1CCOc1c2[nH]c3ccc(Cl)cc3c2cc2c1[nH]c1ccc(Cl)cc12`, the cell viability was determined as 65.4%.
`CC(N)C12CC3CC(CC(C3)C1)C2` (stereo not drawn) gave a cell viability of 63.2%.
`CN(Cc1ccc(C(C)(C)C)cc1)Cc1cccc2ccccc12` yielded a cell viability of 62.8%.
Take `Cn1cc(NC(=O)c2cc(NC(=O)c3ccc(/C=C/c4cnc5ccccc5c4)cc3)cn2C)cc1C(=O)NCCN1CCOCC1`: the cell viability was 69.2%.
`Oc1cccc(C(Nc2nccs2)c2ccc3cccnc3c2O)c1` (stereo not drawn) came in with a cell viability of 72%.
